Assay results published in PubChem BioAssay AID1159580 (chemical genetic matrix, 2015).
Several values for one entry are separate records, joined by “and”; a condition that tells them apart may be missing. Identical values can stand only once. Among all 5,500 compounds or so, about 2,000 (36%) were called active. Another 18% or so got no clear call; they are omitted. Rule as the data show it: active = normalized growth mostly below about 0.91 (no sharp cut-off); inconclusive = no clear call, values can overlap the other calls; inactive = mostly above about 0.92. This is one part of the list.

Assay: chemical genetic growth profiling, strain panel (AID 1159580);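 also: tested at 20 µM; growth read once vehicle control cultures reached saturation at 30 °C; 1 = growth at the plate median or of vehicle wells; lower values mean less growth of the strain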
Conditions: growth OD

Measured: normalized growth

C=C1CCC(C2CC(=O)OC2=O)C(=O)CCC2C1CC2(C)C (centres undefined)
inactive: S. cerevisiae deletion strains, locus YAL021C, strain ccr4, active compounds read low 0.991 | S. cerevisiae deletion strains, locus YAL026C, strain drs2, active compounds read low 1 | S. cerevisiae deletion strains, locus YAL030W, strain snc1, active compounds read low 1.01 | S. cerevisiae deletion strains, locus YBL061C, strain skt5, active compounds read low 1 | S. cerevisiae deletion strains, locus YBR009C, strain hhf1, active compounds read low 1 | S. cerevisiae deletion strains, locus YBR021W, strain FUR4, active compounds read low 1 | S. cerevisiae deletion strains, locus YBR023C, strain chs3, active compounds read low 1 | S. cerevisiae deletion strains, locus YBR171W, strain sec66, active compounds read low 1 | S. cerevisiae deletion strains, locus YBR229C, strain ROT2, active compounds read low 1.01 | S. cerevisiae deletion strains, locus YBR231C, strain swc5, active compounds read low 1 | S. cerevisiae deletion strains, locus YBR279W, strain paf1, active compounds read low 1.01 | S. cerevisiae deletion strains, locus YCL011C, strain gbp2, active compounds read low 1 | S. cerevisiae deletion strains, locus YCL016C, strain dcc1, active compounds read low 0.993 | S. cerevisiae deletion strains, locus YCL029C, strain bik1, active compounds read low 1.02 | S. cerevisiae deletion strains, locus YCL069W, strain vba3, active compounds read low 1.02 | S. cerevisiae deletion strains, locus YCR088W, strain abp1, active compounds read low 1.01 | S. cerevisiae deletion strains, locus YDL005C, strain med2, active compounds read low 1.01 | S. cerevisiae deletion strains, locus YDL035C, strain GPR1, active compounds read low 0.995 | S. cerevisiae deletion strains, locus YDL040C, strain nat1, active compounds read low 1.01 | S. cerevisiae deletion strains, locus YDL074C, strain BRE1, active compounds read low 1.03 | S. cerevisiae deletion strains, locus YDL101C, strain DUN1, active compounds read low 1.02 | S. cerevisiae deletion strains, locus YDL134C, strain PPH21, active compounds read low 1.04 | S. cerevisiae deletion strains, locus YDL185W, strain tfp1, active compounds read low 1.02 | S. cerevisiae deletion strains, locus YDL192W, strain arf1, active compounds read low 1.01 | S. cerevisiae deletion strains, locus YDR001C, strain nth1, active compounds read low 1 | S. cerevisiae deletion strains, locus YDR069C, strain doa4, active compounds read low 0.988 | S. cerevisiae deletion strains, locus YDR101C, strain arx1, active compounds read low 0.972 | S. cerevisiae deletion strains, locus YDR137W, strain rgp1, active compounds read low 1.01 | S. cerevisiae deletion strains, locus YDR159W, strain sac3, active compounds read low 0.97 | S. cerevisiae deletion strains, locus YDR162C, strain NBP2, active compounds read low 1 | S. cerevisiae deletion strains, locus YDR195W, strain ref2 0.986 | S. cerevisiae deletion strains, locus YDR297W, strain sur2, active compounds read low 1 | S. cerevisiae deletion strains, locus YDR318W, strain mcm21, active compounds read low 1 | S. cerevisiae deletion strains, locus YDR334W, strain swr1, active compounds read low 1 | S. cerevisiae deletion strains, locus YDR335W, strain msn5, active compounds read low 1.02 | S. cerevisiae deletion strains, locus YDR388W, active compounds read low 1 | S. cerevisiae deletion strains, locus YDR392W, strain spt3, active compounds read low 0.876 | S. cerevisiae deletion strains, locus YDR502C, strain sam2, active compounds read low 1.03 | S. cerevisiae deletion strains, locus YEL003W, strain gim4, active compounds read low 1.01 | S. cerevisiae deletion strains, locus YEL037C, strain rad23, active compounds read low 1.01 | S. cerevisiae deletion strains, locus YEL061C, strain CIN8 (second series), active compounds read low 1.01 | S. cerevisiae deletion strains, locus YER015W, strain faa2, active compounds read low 1.02 | S. cerevisiae deletion strains, locus YER016W, strain bim1, active compounds read low 1 | S. cerevisiae deletion strains, locus YER110C, active compounds read low 1.01 | S. cerevisiae deletion strains, locus YER111C, strain swi4, active compounds read low 1.01 | S. cerevisiae deletion strains, locus YER155C, strain BEM2 (second series), active compounds read low 0.983 | S. cerevisiae deletion strains, locus YER155C, strain BEM2, active compounds read low 1.01 | S. cerevisiae deletion strains, locus YER167W, strain BCK2, active compounds read low 1 | S. cerevisiae deletion strains, locus YFR010W, strain ubp6, active compounds read low 1.01 | S. cerevisiae deletion strains, locus YGL078C, strain dbp3, active compounds read low 1.03 | S. cerevisiae deletion strains, locus YGL086W, strain mad1, active compounds read low 1.01 | S. cerevisiae deletion strains, locus YGL167C, strain pmr1, active compounds read low 1.01 | S. cerevisiae deletion strains, locus YGL173C, strain kem1, active compounds read low 1 | S. cerevisiae deletion strains, locus YGL227W, strain vid30, active compounds read low 1.01 | S. cerevisiae deletion strains, locus YGL240W, strain doc1, active compounds read low 0.987 | S. cerevisiae deletion strains, locus YGL248W, strain PDE1, active compounds read low 1.04 | S. cerevisiae deletion strains, locus YGL253W, strain hxk2, active compounds read low 1.03 | S. cerevisiae deletion strains, locus YGR078C, strain PAC10, active compounds read low 1.04 | S. cerevisiae deletion strains, locus YGR135W, strain pre9, active compounds read low 1.05 | S. cerevisiae deletion strains, locus YGR252W, strain gcn5, active compounds read low 1.09 | S. cerevisiae deletion strains, locus YHR013C, strain ard1, active compounds read low 1.01 | S. cerevisiae deletion strains, locus YHR027C, strain rpn1, active compounds read low 1 | S. cerevisiae deletion strains, locus YHR030C, strain SLT2, active compounds read low 0.975 | S. cerevisiae deletion strains, locus YHR079C, strain IRE1 (second series), active compounds read low 1.01 | S. cerevisiae deletion strains, locus YHR079C, strain IRE1, active compounds read low 0.974 | S. cerevisiae deletion strains, locus YHR094C, strain hxt1, active compounds read low 0.995 | S. cerevisiae deletion strains, locus YHR129C, strain ARP1, active compounds read low 1.02 | S. cerevisiae deletion strains, locus YHR142W, strain chs7, active compounds read low 1.04 | S. cerevisiae deletion strains, locus YHR200W, strain rpn10, active compounds read low 1.03 | S. cerevisiae deletion strains, locus YIL066C, strain RNR3, active compounds read low 1.01 | S. cerevisiae deletion strains, locus YIL073C, strain SPO22, active compounds read low 1.02 | S. cerevisiae deletion strains, locus YIL125W, strain kgd1, active compounds read low 0.98 | S. cerevisiae deletion strains, locus YIR030C, strain dcg1, active compounds read low 1.01 | S. cerevisiae deletion strains, locus YJL092W, strain hpr5, active compounds read low 1.02 | S. cerevisiae deletion strains, locus YJL095W, strain BCK1 (second series), active compounds read low 1 | S. cerevisiae deletion strains, locus YJL095W, strain BCK1, active compounds read low 1.06 and 0.979 | S. cerevisiae deletion strains, locus YJL115W, strain asf1, active compounds read low 0.999 | S. cerevisiae deletion strains, locus YJL129C, strain trk1, active compounds read low 0.989 | S. cerevisiae deletion strains, locus YJL134W, strain LCB3, active compounds read low 0.997 | S. cerevisiae deletion strains, locus YJL154C, strain vps35, active compounds read low 1.02 | S. cerevisiae deletion strains, locus YJL164C, strain tpk1, active compounds read low 1 | S. cerevisiae deletion strains, locus YJL166W, strain qcr8, active compounds read low 1 | S. cerevisiae deletion strains, locus YJL168C, strain set2, active compounds read low 1.02 | S. cerevisiae deletion strains, locus YJL187C, strain SWE1 (second series), active compounds read low 1.04 | S. cerevisiae deletion strains, locus YJR066W, strain TOR1, active compounds read low 0.929 | S. cerevisiae deletion strains, locus YJR075W, strain HOC1, active compounds read low 1.02 | S. cerevisiae deletion strains, locus YKL009W, strain mrt4, active compounds read low 1 | S. cerevisiae deletion strains, locus YKL068W, active compounds read low 1 | S. cerevisiae deletion strains, locus YKL085W, strain MDH1 (second series), active compounds read low 1 | S. cerevisiae deletion strains, locus YKL085W, strain MDH1, active compounds read low 1 | S. cerevisiae deletion strains, locus YKL160W, strain elf1, active compounds read low 1 | S. cerevisiae deletion strains, locus YKR001C, strain vps1, active compounds read low 1 | S. cerevisiae deletion strains, locus YKR026C, strain gcn3, active compounds read low 1.01 | S. cerevisiae deletion strains, locus YKR091W, strain srl3, active compounds read low 1 | S. cerevisiae deletion strains, locus YLL001W, strain dnm1, active compounds read low 1.01 | S. cerevisiae deletion strains, locus YLL026W, active compounds read low 1 | S. cerevisiae deletion strains, locus YLL041C, strain sdh2, active compounds read low 1.01 | S. cerevisiae deletion strains, locus YLR027C, strain aat2, active compounds read low 1.02 | S. cerevisiae deletion strains, locus YLR039C, strain RIC1, active compounds read low 1.04 | S. cerevisiae deletion strains, locus YLR058C, strain SHM2, active compounds read low 1 | S. cerevisiae deletion strains, locus YLR102C, strain apc9, active compounds read low 1.01 | S. cerevisiae deletion strains, locus YLR113W, strain HOG1, active compounds read low 0.946 | S. cerevisiae deletion strains, locus YLR221C, strain rsa3, active compounds read low 0.99 | S. cerevisiae deletion strains, locus YLR258W, strain gsy2, active compounds read low 1.03 | S. cerevisiae deletion strains, locus YLR262C, strain YPT6 (second series), active compounds read low 0.993 | S. cerevisiae deletion strains, locus YLR268W, strain sec22, active compounds read low 0.975 | S. cerevisiae deletion strains, locus YLR320W, strain mms22, active compounds read low 0.999 | S. cerevisiae deletion strains, locus YLR330W, strain CHS5, active compounds read low 1.01 | S. cerevisiae deletion strains, locus YLR342W, strain FKS1, active compounds read low 1 | S. cerevisiae deletion strains, locus YLR357W, strain rsc2, active compounds read low 1.03 | S. cerevisiae deletion strains, locus YLR370C, strain arc18, active compounds read low 1.01 | S. cerevisiae deletion strains, locus YLR371W, strain rom2, active compounds read low 0.997 | S. cerevisiae deletion strains, locus YLR384C, strain iki3, active compounds read low 1.01 | S. cerevisiae deletion strains, locus YLR418C, strain cdc73, active compounds read low 1.09 | S. cerevisiae deletion strains, locus YML016C, strain PPZ1, active compounds read low 1.01 | S. cerevisiae deletion strains, locus YML032C, strain rad52, active compounds read low 0.999 | S. cerevisiae deletion strains, locus YML120C, strain ndi1, active compounds read low 1 | S. cerevisiae deletion strains, locus YML124C, strain tub3, active compounds read low 1 | S. cerevisiae deletion strains, locus YMR058W, strain fet3, active compounds read low 1.02 | S. cerevisiae deletion strains, locus YMR078C, strain ctf18, active compounds read low 1 | S. cerevisiae deletion strains, locus YMR125W, strain sto1, active compounds read low 1 | S. cerevisiae deletion strains, locus YMR129W, active compounds read low 1.01 | S. cerevisiae deletion strains, locus YMR205C, strain PFK2, active compounds read low 0.98 | S. cerevisiae deletion strains, locus YMR223W, strain ubp8, active compounds read low 1.01 | S. cerevisiae deletion strains, locus YMR231W, strain pep5, active compounds read low 0.991 | S. cerevisiae deletion strains, locus YMR263W, strain SAP30, active compounds read low 1.01 | S. cerevisiae deletion strains, locus YMR307W, strain GAS1, active compounds read low 1.06 | S. cerevisiae deletion strains, locus YNL067W, strain RPL9B, active compounds read low 1.02 | S. cerevisiae deletion strains, locus YNL071W, strain lat1, active compounds read low 1.01 | S. cerevisiae deletion strains, locus YNL153C, strain GIM3, active compounds read low 1.03 | S. cerevisiae deletion strains, locus YNL183C, strain NPR1, active compounds read low 0.937 | S. cerevisiae deletion strains, locus YNL209W, strain ssb2, active compounds read low 1 | S. cerevisiae deletion strains, locus YNL233W, strain BNI4, active compounds read low 1.04 | S. cerevisiae deletion strains, locus YNL248C, strain rpa49, active compounds read low 0.928 | S. cerevisiae deletion strains, locus YNL250W, strain rad50, active compounds read low 1.03 | S. cerevisiae deletion strains, locus YNL271C, strain bni1, active compounds read low 1.01 | S. cerevisiae deletion strains, locus YNL298W, strain CLA4, active compounds read low 0.993 | S. cerevisiae deletion strains, locus YNL307C, strain MCK1, active compounds read low 1.01 | S. cerevisiae deletion strains, locus YNL322C, strain KRE1 (second series), active compounds read low 0.989 | S. cerevisiae deletion strains, locus YNR049C, strain mso1, active compounds read low 1.01 | S. cerevisiae deletion strains, locus YNR052C, strain pop2, active compounds read low 1.01 | S. cerevisiae deletion strains, locus YOL012C, strain htz1 0.988 | S. cerevisiae deletion strains, locus YOL147C, strain pex11, active compounds read low 1 | S. cerevisiae deletion strains, locus YOR001W, strain rrp6, active compounds read low 0.976 | S. cerevisiae deletion strains, locus YOR061W, strain CKA2, active compounds read low 0.991 | S. cerevisiae deletion strains, locus YOR069W, strain VPS5, active compounds read low 1.01 | S. cerevisiae deletion strains, locus YOR070C, strain gyp1, active compounds read low 1.02 | S. cerevisiae deletion strains, locus YOR080W, strain dia2, active compounds read low 0.993 | S. cerevisiae deletion strains, locus YOR083W, strain WHI5, active compounds read low 0.997 | S. cerevisiae deletion strains, locus YOR106W, strain vam3, active compounds read low 1.02 | S. cerevisiae deletion strains, locus YOR136W, strain idh2, active compounds read low 1.01 | S. cerevisiae deletion strains, locus YOR144C, strain elg1, active compounds read low 0.996 | S. cerevisiae deletion strains, locus YOR184W, strain ser1, active compounds read low 0.98 | S. cerevisiae deletion strains, locus YOR231W, strain MKK1, active compounds read low 0.964 | S. cerevisiae deletion strains, locus YOR265W, strain rbl2, active compounds read low 0.995 | S. cerevisiae deletion strains, locus YOR270C, strain vph1, active compounds read low 1.01 | S. cerevisiae deletion strains, locus YOR290C, strain snf2, active compounds read low 0.952 | S. cerevisiae deletion strains, locus YOR316C, strain cot1, active compounds read low 1.02 | S. cerevisiae deletion strains, locus YPL051W, strain arl3, active compounds read low 1 | S. cerevisiae deletion strains, locus YPL078C, strain atp4, active compounds read low 1 | S. cerevisiae deletion strains, locus YPL106C, strain sse1, active compounds read low 1 | S. cerevisiae deletion strains, locus YPL240C, strain hsp82, active compounds read low 1 | S. cerevisiae deletion strains, locus YPL256C, strain CLN2, active compounds read low 0.962 | S. cerevisiae deletion strains, locus YPR119W, strain clb2, active compounds read low 1 | S. cerevisiae deletion strains, locus YPR141C, strain kar3, active compounds read low 1 | S. cerevisiae deletion strains, locus YPR163C, strain tif3, active compounds read low 1 | S. cerevisiae deletion strains, locus YPR167C, strain met16, active compounds read low 1 | S. cerevisiae deletion strains, strain wtn01, active compounds read low 0.997 | S. cerevisiae strains, strain wild type, active compounds read low 0.999
